# This is a sample that favours compounds with a hit; in the whole collection about 1.6% have one here.
# KCNQ2 enhance: KCNQ2 (rat) channel potentiation | O88943 | CHO-K1 KCNQ2, FluxOR thallium flux fluorescence; stronger effect = higher value | B-score at 10 µM | 310,000 compounds, 0.54% hits | AID 2239;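 active = fluorescence ratio B-score at least 3 SD of library B-scores, with initial fluorescence B-score within 3 of them, cut at about 5.3 in these data; same plate scores as AID 2156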;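 note: B-score of peak minus minimum over baseline fluorescence ratio after K+ and Tl+ stimulus; positive B-score means potentiation of KCNQ2 with more thallium influx and brighter signal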
# Target sequence (O88943 whole entry, looked up): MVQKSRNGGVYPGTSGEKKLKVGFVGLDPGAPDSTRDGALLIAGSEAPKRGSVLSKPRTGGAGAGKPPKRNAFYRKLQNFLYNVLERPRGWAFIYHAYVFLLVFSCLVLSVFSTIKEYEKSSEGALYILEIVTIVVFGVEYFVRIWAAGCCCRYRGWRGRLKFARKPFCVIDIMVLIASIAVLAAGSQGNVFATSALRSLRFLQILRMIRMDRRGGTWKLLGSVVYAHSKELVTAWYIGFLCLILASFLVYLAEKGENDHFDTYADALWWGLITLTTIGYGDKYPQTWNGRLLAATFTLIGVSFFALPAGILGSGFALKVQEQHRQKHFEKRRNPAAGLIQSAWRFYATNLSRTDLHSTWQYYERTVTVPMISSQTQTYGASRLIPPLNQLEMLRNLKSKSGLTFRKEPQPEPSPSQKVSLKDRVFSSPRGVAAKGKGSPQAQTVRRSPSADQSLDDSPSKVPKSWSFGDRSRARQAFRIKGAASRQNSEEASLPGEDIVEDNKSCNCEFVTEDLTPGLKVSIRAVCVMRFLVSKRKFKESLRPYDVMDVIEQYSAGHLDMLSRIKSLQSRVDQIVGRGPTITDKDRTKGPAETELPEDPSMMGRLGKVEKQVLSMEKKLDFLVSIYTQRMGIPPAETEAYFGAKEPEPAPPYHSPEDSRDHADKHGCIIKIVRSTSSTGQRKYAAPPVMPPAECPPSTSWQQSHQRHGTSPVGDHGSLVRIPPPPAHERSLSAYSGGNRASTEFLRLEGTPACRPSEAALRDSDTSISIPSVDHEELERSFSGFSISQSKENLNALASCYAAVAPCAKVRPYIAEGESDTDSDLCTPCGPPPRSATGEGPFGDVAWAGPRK
# KCNQ2 block: inhibitors of rat KCNQ2 potassium channel; O88943; CHO-K1 KCNQ2, FluxOR thallium flux, 20 min; stronger effect = lower value; B-score at 10 µM; 310,000 compounds, 1.1% hits;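 active = fluorescence ratio B-score at most minus 3 library SDs, with starting brightness B-score within 2 library SDs, cut at about -5.5 in these data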
# KCNQ2 block conf: confirmation of rat KCNQ2 potassium channel inhibitors; shares compounds with KCNQ2 block; KCNQ2-expressing cells, thallium flux, inhibition; stronger effect = lower value; activity change, negative = inhibition, % at 10 µM; 1,000 compounds, 57% hits; AID 493025;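 note: 0% = vehicle wells and values are ratio percent relative to vehicle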
# KCNQ1 spec: KCNQ2 inhibitor that also affects human KCNQ1 channel; shares compounds with KCNQ2 block; KCNQ1-expressing cells, FluxOR thallium flux fluorescence; stronger effect = lower value; activity change, negative = inhibition, % at 10 µM; 1,000 compounds, 15% hits; AID 493026;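 active = activity change at least 3 SD of negative controls below their mean in both duplicate wells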;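 note: CHO cells stably transfected with KCNQ1 and depolarized by potassium stimulus; peak minus minimum fluorescence over baseline after thallium addition; 0% = vehicle negative control and -100% = blank without thallium stimulus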
# CHO parental ctr: KCNQ2 inhibitor counter-screen hit in parental CHO cells; AID 493029; 1,000 compounds, 14% hits; shares compounds with KCNQ2 block; thallium flux counter-screen; stronger effect = lower value; activity change, % at 10 µM;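 note: 0% = vehicle negative controls with stimulus buffer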
# KCNQ2 patch conf: rat KCNQ2 inhibition confirmed by electrophysiology; shares compounds with KCNQ2 block; KCNQ2-expressing cells, automated patch clamp current; calls only at 10 µM; 550 compounds, 49% hits; AID 588531
# Active calls of the source: *; i = inactive; . = no result given; + = active, no number. Unless noted, the rule behind the calls is not given here.
SMILES,KCNQ2 enhance,KCNQ2 block,KCNQ2 block conf,KCNQ1 spec,CHO parental ctr,others
CCOC(=O)c1c(-c2ccccc2)oc2ccc(OC(C)C(=O)O)cc12 (centres undefined),.,i,.,.,.,
CC(C)N(C(=S)Nc1cccnc1)c1ccccc1,.,i,.,.,.,
Cc1ccc(-c2cc(C(=O)Nc3cccnc3)c3ccccc3n2)s1,-7.91,-7.91*,-17.5%*,i,i,
O=C(NC1c2ccccc2-c2ccccc21)N1CCOCC1,-6.95,-6.95*,-28.5%*,i,i,KCNQ2 patch conf=+
COc1ccc2c(C)cc(SCc3c(C)noc3C)nc2c1,-10.4,-10.4*,i,i,i,
Cc1ccccc1-n1ncc2c1CC(C)(C)CC2NC(=O)C1=CC(=O)CC(C)(C)O1 (centres undefined),.,i,.,.,.,
O=C(O)c1sccc1Oc1ccc(NS(=O)(=O)c2ccccc2)cc1,0.19,i,.,.,.,
CN(CC(=O)Nc1ccc(F)cc1)C(=O)CN1C(=O)NC2(CCCc3ccccc32)C1=O (centres undefined),0.9,i,.,.,.,
CCCCc1ccc(N2C(=NC(=O)C3CCCO3)SC3CS(=O)(=O)CC32)cc1 (centres undefined),.,i,.,.,.,
COc1ccccc1C(=O)Nc1ccc2c(c1)nc1n2CCN(C2CCCCC2)C1,1.26,i,.,.,.,
Cc1cc(Cl)c(S(N)(=O)=O)cc1OCC(=O)NC1CCCCC1,.,i,.,.,.,
COc1ccc(OCC(O)CN2CCc3ccccc3C2)cc1 (centres undefined),0.26,i,.,.,.,
COCC(=O)N1CCC(Oc2ccc(C(=O)N(C)Cc3nccs3)cc2)CC1,.,i,.,.,.,
Cc1ccc(S(=O)(=O)N(C)C)cc1NC(=O)c1c(-c2c(F)cccc2Cl)noc1C,.,i,.,.,.,
COc1ccc(NC(=O)N/C=C/c2ccco2)cc1,0.31,i,.,.,.,
Oc1ccccc1C1=NN(c2ccccc2)C(c2ccc(F)cc2)C1 (centres undefined),2.9,i,.,.,.,
COCc1cc(C)nc(SCC(=O)Nc2ccc3c(c2)n(C)c(=O)n3C)c1C#N,1.57,i,.,.,.,
CC1(C)Cc2ccccc2-c2nc(NN)[nH]c(=O)c21,.,i,.,.,.,
Cc1ccc(C2C(C=Nc3c(C)n(C)n(-c4ccccc4)c3=O)=C(c3ccccc3)Oc3ccccc32)cc1 (centres undefined),-11.2,-11.2*,-24.0%*,i,i,KCNQ2 patch conf=i
O=C(NCc1ccccc1OC(F)(F)F)C1CCC(=O)N(Cc2cccc(F)c2)C1 (centres undefined),.,i,.,.,.,
Cc1cc(NC(=O)c2cc(-c3cccc(OCC(C)C)c3)nc3ccccc23)no1,-11.3,-11.3*,-20.5%*,i,i,KCNQ2 patch conf=i
CCN(CC)c1ccc(/C=N/NC(=O)c2nnn(-c3nonc3N)c2-c2ccc(C)cc2)cc1,0.02,i,.,.,.,
O=P(O)(C(O)c1ccccc1)C(O)c1ccccc1 (centres undefined),.,i,.,.,.,
O=C1C=CC(=O)N1Cc1ccccc1,.,i,.,.,.,
CN1CCN(c2nc(-c3cccnc3)nc3ccccc23)CC1,1.67,i,.,.,.,
SMILES,KCNQ2 enhance,KCNQ2 block,KCNQ2 block conf,KCNQ1 spec,CHO parental ctr,others
Cn1ccnc1Sc1ccccc1[N+](=O)[O-],.,i,.,.,.,
O=S(=O)(NCCN1CCOCC1)c1ccc(-c2ccc(S(=O)(=O)NCCN3CCOCC3)cc2)cc1,.,i,.,.,.,
COc1cccc(C(=O)NC(=S)Nc2ccccc2N2CCOCC2)c1,-8.67,-8.67*,-29.0%*,i,i,KCNQ2 patch conf=+
CN1CCN(Cn2cc(/C=C/C(=O)c3ccccc3)c3ccccc32)CC1,-9.18,-9.18*,-34.0%*,i,i,KCNQ2 patch conf=+
CCCCN(C)CC(O)Cn1cc(/C=C/C(=O)c2ccc(C)cc2)c2ccccc21 (centres undefined),-9.65,-9.65*,i,i,i,
Cc1nn(C)c(C(=O)Sc2cccc(Cl)c2)c1[N+](=O)[O-],-9.67,-9.67*,-47.0%*,-49.5%*,-34.5%*,KCNQ2 patch conf=i
COc1ccccc1N1CCN(C(=O)c2ccc(C(C)(C)C)cc2)CC1,.,i,.,.,.,
Cc1ccc(C2(CCNCc3ccco3)CCOC(C(C)C)C2)cc1 (centres undefined),.,i,.,.,.,
O=S(=O)(c1ccc(Br)s1)N1CCC(Cc2ccccc2)CC1,-9.3,-9.3*,i,i,i,
Cc1cccc(C)c1NCc1n[nH]c(=S)n1-c1ccccc1,.,i,.,.,.,
COc1ccc(-c2noc(-c3ccccc3-c3ccccc3)n2)cc1OC,-8.9,-8.9*,i,i,i,
COc1cc(C2CC(=O)Nc3ccccc3S2)cc(OC)c1OC (centres undefined),-8.47,-8.47*,i,i,i,
CCN(CC)S(=O)(=O)c1ccc(N2CCOCC2)c(NC(=O)c2cc(C)cc(C)c2)c1,-6.18,-6.18*,.,.,.,
O=[N+]([O-])c1ccc(NC(=S)NCc2ccncc2)cc1,1.63,i,.,.,.,
C[C@@H](C(=O)NCC1CC1)[C@@H]1C[C@@]1(C)[C@@H](NC(=O)OCc1ccccc1)c1ccccc1,.,i,.,.,.,
c1ccc(Nc2c3c(nc4ccccc24)CCC3)cc1,1.14,i,.,.,.,
C/C(=C\C(=O)c1ccc(Br)cc1)NCc1ccc2c(c1)OCO2,-6.87,-6.87*,-17.0%*,i,i,KCNQ2 patch conf=i
Cc1nn(C)c(C(=O)Sc2ccccc2)c1[N+](=O)[O-],-7.89,-7.89*,-33.0%*,i,i,KCNQ2 patch conf=i
COc1ccccc1C(=O)NCCNC(=O)c1ccc(C)nc1,.,i,.,.,.,
O=C(NC1CCCCC1)C(=O)c1c[nH]c2ccccc12,1.44,i,.,.,.,
Cc1cccc(N2CCN(C(=O)C(Cc3ccccc3)n3cccc3)CC2)c1C (centres undefined),-13,-13*,-43.0%*,-34.5%*,-31.0%*,KCNQ2 patch conf=i
CCN(CC)CCCNC1CCS(=O)(=O)C1 (centres undefined),-6.71,-6.71*,i,i,i,
Cc1[nH]c(C)c(S(=O)(=O)N2c3ccccc3CC2C)c1C(=O)N1CCCCC1 (centres undefined),.,i,.,.,.,
Cc1nc2ccccc2n1S(=O)(=O)c1ccc(S(=O)(=O)N2CCCCCC2)cc1,.,i,.,.,.,
O=C(N/N=C/c1ccc(OCc2ccccc2)cc1)c1ccco1,0.07,i,.,.,.,
C=CCn1c(NCc2ccccc2OC)nc2ccccc21,.,i,.,.,.,
CSCCC(NC(=O)c1ccccc1Br)C(=O)N1CCCCCCC1 (centres undefined),-9.58,-9.58*,-29.0%*,i,i,KCNQ2 patch conf=+

# Compound activity (PubChem BioAssay)
